# Only some compounds are listed: those with a hit (about 9.6% of all), similar ones and a draw of the others.
# USP17 block: blocks human USP17 ubiquitin-rhodamine cleavage; 47,000 compounds, 6.5% hits; A8MUK1; inhibition, % at 50 µM; purified USP17, Ub-rhodamine cleavage fluorescence, 3 h
# Target sequence (A8MUK1 whole entry, looked up): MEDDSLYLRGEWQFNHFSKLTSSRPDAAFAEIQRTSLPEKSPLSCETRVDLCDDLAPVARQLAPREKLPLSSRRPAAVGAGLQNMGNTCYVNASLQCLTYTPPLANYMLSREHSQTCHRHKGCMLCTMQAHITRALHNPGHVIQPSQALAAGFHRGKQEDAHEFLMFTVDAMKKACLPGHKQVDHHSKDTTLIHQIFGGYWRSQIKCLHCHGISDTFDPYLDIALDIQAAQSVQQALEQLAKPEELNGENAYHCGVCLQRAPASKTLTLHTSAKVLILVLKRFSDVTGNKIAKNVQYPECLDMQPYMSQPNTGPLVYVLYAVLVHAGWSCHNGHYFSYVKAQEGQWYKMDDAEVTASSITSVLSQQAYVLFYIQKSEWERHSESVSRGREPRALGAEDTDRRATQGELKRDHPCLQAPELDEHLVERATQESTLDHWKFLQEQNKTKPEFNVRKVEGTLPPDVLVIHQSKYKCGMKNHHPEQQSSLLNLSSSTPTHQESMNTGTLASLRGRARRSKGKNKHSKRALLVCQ
# USP30 inh: human USP30 deubiquitinase inhibition; Q70CQ3; purified USP30, Ub-rhodamine cleavage fluorescence; inhibition, % at 25 µM; 47,000 compounds, 5.3% hits
# Numbers stand for hits; n = inactive; x = not tested or not shown. Rule as the data show it: active = inhibition above about 30%; inactive = the rest.
SMILES,USP17 block,USP30 inh
NS(=O)(=O)c1ccc(CNS(=O)(=O)c2ccc(-c3ccccn3)s2)cc1,x,60
Cc1cccc(C(=O)Nc2ccc(NC(=O)COc3ccccc3Cl)cc2)c1,n,n
COc1ccc(CN2CCCC23CCCN(C(=O)CCc2cccnc2)C3)cc1F (stereo not drawn),41,96
O=C(c1ccc2ccccc2c1)c1cn(-c2ccc(C(F)(F)F)cc2)nn1,n,n
O=C(OC1CCCCC1=O)c1c2c(nc3ccccc13)CCCCC2 (stereo not drawn),n,n
CC(C)NC(=O)COc1cccc(-c2noc(-c3ccc(F)cc3)n2)c1,n,n
COc1cc(CN2CCN(Cc3c[nH]c4ccccc34)CC2)cc(OC)c1OC,n,n
Cc1ccc(Cn2c(=O)c3ccccc3n3c(CCC(=O)N4CCN(C(=O)c5ccco5)CC4)nnc23)cc1,42,n
COc1ccccc1NC(=O)COC(=O)Cc1c[nH]c2ccccc12,n,n
COc1ccc(-c2cc3c(=O)n(CC(=O)Nc4ccccc4F)ccn3n2)cc1OC,70,n
N#Cc1ccc(NC(=O)c2cccc(OCc3ccccc3)c2)cc1,n,n
O=C(Cn1cc(S(=O)(=O)N2CCCCCC2)ccc1=O)Nc1ccccc1,36,n
COC(=O)c1ccccc1NC(=O)C(C)n1nc(-c2ccccc2)c2cc(Cl)ccc21 (stereo not drawn),n,n
CCN(CC)c1ncnc2c1cnn2-c1cccc(Cl)c1,n,n
CCOc1ccc(NS(=O)(=O)c2ccc(NC(=O)COc3ccccc3C)cc2)cc1,n,43.0
CCOc1cc(C2C3=C(CC(c4ccc(OC)cc4)CC3=O)Nc3ccccc3N2C(=O)C(F)(F)F)ccc1OCc1ccc(Cl)cc1 (stereo not drawn),n,n
CC(=O)c1ccc(NC(=O)C2CCN(S(=O)(=O)c3cccnc3)CC2)cc1,n,35
CCOc1ccc2cc3c(nc2c1)OC(=O)N(Cc1ccc(C)o1)C3,n,53
COc1ccc(CCC(=O)Nc2ccc3nc(N4CCN(c5ncccn5)CC4)cc(C)c3c2)cc1,n,30.3
COc1cccc(CNC(=O)CCC(=O)Nc2ccc3nc(N4CCCCC4)cc(C)c3c2)c1,n,n
O=C(Nc1ccccc1)C1COc2ccccc2C1 (stereo not drawn),32,n
CCc1ccccc1NC(=O)N1CCC(c2nc3c(nnn3Cc3ccc(F)cc3)c(=O)[nH]2)CC1,n,n
O=C(Cn1c(=O)[nH]c2ccccc2c1=O)NCc1ccccc1Cl,40,n
Cc1cc(F)ccc1S(=O)(=O)Nc1ccccc1C(=O)N1CCC(C)CC1,n,n
O=C1N(CC2CCCCC2)CCN1c1ccc2c(c1)CCC2,31,n
SMILES,USP17 block,USP30 inh
Cc1c(-c2ccccc2)nn2c1NC(=O)CC2C(=O)Nc1ccc2c(c1)OCO2 (stereo not drawn),47,n
CCOc1ccc(NC(=O)COC(=O)c2n[nH]c3ccccc23)cc1,n,n
O=C([C@@H]1CCCN1S(=O)(=O)c1ccc(Cl)cc1)N1CCN(c2ccccc2)CC1,n,n
COc1ccc2c(c1)CC(C(=O)Nc1ccc(F)cc1F)CO2 (stereo not drawn),n,n
Cc1ccc(Sc2ncccc2C(=O)Nc2ccnn2Cc2ccccn2)cc1C,n,n
O=C(Nc1ccc2ccccc2n1)c1ccccc1Cl,n,n
CC(C)C(NS(=O)(=O)c1c(Cl)cccc1Cl)C(=O)NCc1ccc2c(c1)OCO2 (stereo not drawn),n,n
Cc1noc2nc(C)n(CC(=O)NCc3ccccc3Cl)c(=O)c12,n,n
Cc1nc(-c2ncc[nH]2)cc(C2CCCN(C(=O)c3cnc4ccccc4c3)C2)n1 (stereo not drawn),n,n
c1cnc(N2CCCC(c3nc(N4CCOCC4)ncc3-c3cccnc3)C2)nc1 (stereo not drawn),n,n
COc1ccccc1CNC(=O)c1ccc2ncnc(N3CCOCC3)c2c1,x,n
Cc1nc(SCC(=O)NC2CCCC2)c2oc3ccccc3c2n1,n,38.3
O=C(O)C1CC12CCN(C(=O)C1(c3ccccc3)CCOCC1)CC2 (stereo not drawn),n,n
CC1CCCCN1C(=O)c1cc2c(=O)n3ccccc3nc2n1Cc1ccccc1 (stereo not drawn),n,n
CCn1c(SCC(=O)N2CCc3ccccc32)nnc1-c1ccc2c(c1)OCCO2,58,74
O=C(Nc1ccc(N2CCN(c3ccccc3)C2=O)nc1)C1CCCC1,n,n
CS(=O)(=O)N1CCN(c2ccc(-c3ccc(F)cc3)nn2)CC1,n,n
O=C1N(CC2CC2)CCN1c1ccc2c(c1)CCC2,n,n
COc1ccc(NC(=O)C2CC(=O)Nc3cc(-c4ccccc4)nn32)cc1 (stereo not drawn),56,n
Nc1c(-c2nc(-c3ccccc3Cl)no2)nnn1-c1ccc(Cl)cc1,43,40
Cc1cc(C)cc(NC(=O)Cn2cnc(S(=O)(=O)N3CCOCC3)c2)c1,n,n
O=C(Nc1cc(Cl)ccc1-n1cncn1)c1ccc(S(=O)(=O)N2CCCC2)cc1,n,66
Cc1ccc(Cn2c(C(=O)Nc3cccnc3)cc3sccc32)cc1,42,n
CC1=C(C(=O)N2CCOCC2)C(c2cccs2)n2c(nc3ccccc32)N1 (stereo not drawn),n,n
O=C(CCc1nnc2n(Cc3ccccc3)c(=O)c3ccccc3n12)NCc1ccc2c(c1)OCO2,39,n
SMILES,USP17 block,USP30 inh
Cc1ccc(C2c3[nH]c4ccccc4c3C[C@H]3C(=O)N(c4ccc(C(=O)NCCc5ccccc5)cc4)C(=O)N23)cc1 (stereo partly drawn),n,n
Cc1ccc2nc(N(CCCN(C)C)C(=O)COc3ccccc3)sc2c1,35.6,41.0
CC(CN1CCN(c2ccccc2)C(=O)C1=O)C(=O)NCc1cc(F)ccc1F (stereo not drawn),n,n
CCOC(=O)N1CCN(C(=O)c2ccc(Cn3c(=O)[nH]c4cc(OC)c(OC)cc4c3=O)cc2)CC1,n,n
CSCC[C@H](NC(=O)Cc1ccc(Br)cc1)c1nnc2ccccn12,n,n
CC1=C(c2ccccc2)S(=O)(=O)N(CC(=O)Nc2ccccc2C)C1=O,n,n
CC1=C(c2ccc(C(C)C)cc2)S(=O)(=O)N(CC(=O)Nc2ccccc2C)C1=O,n,32.1
CCOc1ccc(NS(=O)(=O)c2ccc(NC(=O)Nc3ccccc3)cc2)cc1,n,82.9
COc1ccc(F)cc1S(=O)(=O)N1CCC(c2ncncc2-c2ccnc(N)c2)C1 (stereo not drawn),n,n
CC1(C)CC(=O)C2=C(C1)Nc1ccccc1N(Cc1ccccc1)C2c1ccccc1Cl (stereo not drawn),n,n
Cc1cc(-c2cnc(NCCCN3CCOCC3)nc2-c2ccco2)on1,n,n
O=C(c1ccccc1)N1CC[C@@H]2CN(CC3CCOCC3)[C@@H]2C1,x,n
CCc1ccc(-n2c(=O)[nH]c3c(c2=O)C(C)(C)Cc2ccccc2-3)cc1,37.2,n
CCn1c(SCC(=O)c2c(C)[nH]c3ccccc23)nnc1-c1ccc2c(c1)OCCO2,67,53
COC(=O)CN1c2ccccc2NC2=C(C(=O)CC(C)(C)C2)C1c1cccs1 (stereo not drawn),n,30.9
Nc1c(-c2ccccn2)nsc1C(=O)N1CCN(c2ccc(F)cc2)CC1,n,36
N#Cc1cc([N+](=O)[O-])ccc1N1CCN(c2ccc(O)cc2)CC1,32,35

# Screening data deposited in PubChem by Buhrlage Lab, Dana-Farber Cancer Institute and Novartis Institutes for BioMedical Research (Cambridge, Mass).
